# Test results: ChEMBL document CHEMBL4296182, “CO-ADD screening of NIH NCI Diversity Set V”
# For part of these data: Results with a measured potency or affinity are listed apart.
# Assays:
# Staphylococcus aureus = experiment: Antibacterial activity against Staphylococcus aureus MRSA ATCC 43300 (CO-ADD:GP_020); MIC in CAMBH media using NBS plates, by Resazurin F(560/590); assay type: functional; settings: Concentration 20 uM, ASSAY_TEST Inhibition of Bacterial Growth, detection method Resazurin, Fluorescence (ex560/em590), MEDIA CAMHB, plate type 384well, CORNING #3640, time 18 hr
# Acinetobacter baumannii = experiment: Antibacterial activity against Acinetobacter baumannii ATCC 19606 (CO-ADD:GN_034); MIC in CAMBH media using NBS plates, by Resazurin F(560/590); assay type: functional; settings: Concentration 20 uM, ASSAY_TEST Inhibition of Bacterial Growth, detection method Resazurin, Fluorescence (ex560/em590), MEDIA CAMHB, plate type 384well, CORNING #3640, time 18 hr
# Escherichia coli = experiment: Antibacterial activity against Escherichia coli ATCC 25922 (CO-ADD:GN_001); MIC in CAMBH media using NBS plates, by Resazurin F(560/590); assay type: functional; settings: Concentration 20 uM, ASSAY_TEST Inhibition of Bacterial Growth, detection method Resazurin, Fluorescence (ex560/em590), MEDIA CAMHB, plate type 384well, CORNING #3640, time 18 hr
# Klebsiella pneumoniae = settings: Concentration 20 uM; ASSAY_TEST Inhibition of Bacterial Growth; detection method Absorption (OD600); MEDIA CAMHB; plate type 384well; NBS; CORNING #3640; time 18 hr
# Candida albicans = settings: 20 µM
# Cryptococcus neoformans = settings: Concentration 20 uM; ASSAY_TEST Inhibition of Fungal Growth; detection method Resazurin; Absorption (OD600-OD570); plate type 384well; NBS; CORNING #3640
Structure (SMILES),Inhibition (Staphylococcus aureus),Inhibition (Acinetobacter baumannii),Inhibition (Escherichia coli),Inhibition (Klebsiella pneumoniae),Inhibition (Candida albicans),Inhibition (Cryptococcus neoformans)
O=c1[nH]c(=O)n2ncnc2[nH]1,16.94%,-11.21%,5.82%,7.37%,-1.3%,-10.02%
Oc1ccccc1/N=C/c1c(O)ccc2ccccc12,7.8%,-11.56%,8.07%,1.58%,52.3%,25.14%
COC1OC2COC(c3ccccc3)OC2C(=O)C1NC(=O)c1ccccc1 (stereo not drawn),8.72%,4.09%,10.65%,10.3%,2.12%,-18.55%
Cc1cc(O)c2c(O)[nH]nc2n1,14.32%,-13.07%,7.82%,1.49%,-3.37%,-5%
OCc1ncc(-c2ccccc2)s1,-7.34%,-9.91%,3.7%,5.05%,2.13%,-4.82%
C=CCSC(CC)(CC)C(N)=O,1.95%,-2.06%,-8.58%,10.13%,1.53%,7.21%
Nc1ccccc1C(=O)Nc1ccc(Cl)cc1Cl,13.76%,-19.7%,13.8%,0.81%,3.17%,-17.52%
CCN(CC)CCN1c2ccccc2Sc2ccc3ccccc3c21,2.63%,-0.08%,11.87%,8.87%,0.24%,-5.58%
CCOC(=O)/C(=N\O)C1=CSC2=NNC(C)(C)N12,3.63%,-13.67%,6.92%,9.3%,5.91%,-6.65%
O=C1CCC(NC(=O)c2ccccc2)C(=O)N1 (stereo not drawn),13.55%,6.82%,7.42%,5.68%,1.37%,-6.13%
Cn1c(SCc2ccccn2)nc2c1c(=O)[nH]c(=O)n2C,7.99%,-7.81%,13.96%,9.58%,0.41%,-8.81%
O=C(O)Cc1ccc(/N=N/c2c(O)c(C(=O)O)cc3ccccc23)cc1,6.99%,6.89%,1.22%,11.34%,-4.81%,-5.37%
COC(=O)C1(C)Cc2cc(OC(C)=O)c(OC(C)=O)cc2N1 (stereo not drawn),12.77%,0.02%,8.98%,5.52%,-3.71%,-8.65%
O=C(O)C1OCC2(CO1)COC(C(=O)O)OC2 (stereo not drawn),10.92%,-13.06%,10.47%,3.27%,1.43%,-1.34%
Cn1nc(SCc2ccccc2)c(=O)n(C(c2ccccc2)c2ccccc2)c1=O,19.74%,-15.03%,11.55%,5.74%,11%,-0.62%
COc1cc2c(O)cc(C(=O)O)c(-c3cc(OC)c(OC)c(OC)c3)c2cc1OC,5.82%,-7.99%,8.13%,8.82%,-0.33%,-9.59%
Cc1ccc(-c2cssc2=S)cc1,-26.91%,-10.22%,-20.59%,2.16%,13.1%,11.55%
COc1cccc(/C=C/c2nccc3ccccc23)c1OC,13.01%,1.37%,11.96%,0.37%,0.68%,-13.37%
